Results on six compounds are retold here after PubChem BioAssay.

A short description of assay [1]: small molecules captured by biotinylated probe aFSTL3 – biochemical, small-molecule microarray, fluorescence 635/667, stem cell growth factor project, primary screen (AID 1064).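 Note: measures binding of the biotinylated anti-FSTL3 antibody to printed compounds.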 The following applies: higher = more signal.
Assay [2] in a line: binders from COS7 lysate, DM2A8 probe, primary screen, torsin A project, cell lysate, small-molecule microarray, fluorescence 635/667 (AID 1065). The following applies: higher = more signal, COS7 lysate expressing mutant human TOR1A.
Assay [3] can be described thus: small molecules captured by biotinylated probe aFGF2 – biochemical, small-molecule microarray, fluorescence 635/667, stem cell growth factor project, primary screen (AID 1067).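 Note: measures binding of biotinylated aFGF2 protein to printed compounds on slides; z-score merges feature fluorescence and signal-to-noise across triplicate slides.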 To be noted: higher = more signal.
A short description of assay [4]: small molecules captured by biotinylated probe aFGF10 – biochemical, small-molecule microarray, fluorescence 635/667, stem cell growth factor project, primary screen (AID 1071).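 Note: score merges 667 nm spot intensity and signal to noise from triplicate slides.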 To be noted: higher = more signal.
In assay [5] the target is Neurogenic locus notch homolog protein 2 (Homo sapiens) (UniProt Q04721). As to the kind of experiment: small molecules binding Notch2 protein – biochemical, small-molecule microarray, 635 nm fluorescence, stem cell growth factors, primary screen (AID 1073). To be noted: higher = more signal.
Assay [6] addresses Pro-neuregulin-1, membrane-bound isoform (Homo sapiens) (UniProt Q02297). Briefly: small molecules binding neuregulin-1 protein – biochemical, small-molecule microarray, fluorescence 635/667, psychiatric disease protein project, primary screen (AID 1075).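 Note: score combines 667 nm spot fluorescence with signal to noise.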 The following applies: NRG1 binding, 635 nm fluorescence, higher = more signal.
Assay [7] concerns Neuregulin-1 EGF-like domain. As to the kind of experiment: small molecules binding NRG1 EGF domain – biochemical, small-molecule microarray, 635 nm fluorescence, primary screen (AID 1081).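 Note: binding of the protein to compounds printed on small-molecule microarray slides.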 The following applies: higher = more signal.
A short description of assay [8]: FRG1 expression reporter modulators in myotubes – cell-based, C2C12 myotubes, firefly/Renilla luciferase, luminescence, FRG1 inhibition for FSHD, primary screen (AID 1084). The following applies: FRG1 promoter luciferase, higher = more signal, called active from +8 up or from −8 down.
Assay [9] can be described thus: small molecules captured by biotinylated probe aFST – biochemical, small-molecule microarray, fluorescence 635/667, stem cell growth factor project, primary screen (AID 1086).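 Note: score merges 667 nm fluorescence with signal-to-noise of each printed compound spot.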 The following applies: higher = more signal.
Assay [10] in a line: binders of probe aHhip on microarray, primary screen, stem cell growth factor project, biochemical, small-molecule microarray, fluorescence 635/667 (AID 1087).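 Note: score merges spot fluorescence at 667nm with spot signal to noise ratio.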 The following applies: higher = more signal.
In assay [11] the test system is PRMT1 (protein arginine N-methyltransferase 1). As to the kind of experiment: small molecules binding arginine methyltransferase PRMT1 – biochemical, small-molecule microarray, 635 nm fluorescence, primary screen (AID 1088).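 Note: binding of Prmt1 protein to compounds spotted on small-molecule microarray slides.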 To be noted: higher = more signal.
The nature of assay [12]: growth effects on S. cerevisiae YJM789 – YJM789 clinical isolate, OD600, 24 h, basal, primary screen (AID 1089).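 Note: growth of clinical yeast isolate S. cerevisiae YJM 789 seeded 1000 cells per well; test concentration not given here.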 To be noted: higher = more signal, called active from +8 up or from −8 down.
A short description of assay [13]: S. pombe growth modifiers, basal conditions – strain 972, OD600, 24 h, no modulator, primary screen (AID 1090).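 Note: basal condition with compound alone and no growth modifier present; test concentration not given here.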 The following applies: S. pombe 972 growth, higher = more signal, called active from +8 up or from −8 down.
Assay [14] can be described thus: budding yeast growth modifiers under rapamycin – strain BY4716, OD600, 96 h, primary screen (AID 1091). Note: test concentration not given here. To be noted: S. cerevisiae BY4716 + rapamycin, higher = more signal, called active from +8 up or from −8 down.
In assay [15] the target is Torsin-1A-interacting protein 2 (Homo sapiens) (UniProt Q8NFQ8). Briefly: small molecules binding lysate-expressed LULL1 – cell lysate, human LULL1 lysate, 635/667 nm fluorescence, primary screen (AID 1092).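 Note: probe is lysate of COS7 cells overexpressing human LULL1; score merges per-feature 667 nm fluorescence with signal-to-noise.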 The following applies: small-molecule microarray, hLULL1 lysate binding, 635 nm fluorescence; higher = more signal.
The nature of assay [16]: optical density change of DRC41 E. coli – strain DRC41, OD650, 24 h, E. coli filamentation project, primary screen (AID 1093).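 Note: MC1000 strain lacking acrAB efflux and sulA so SOS filamentation is blocked; test concentration not given here.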 To be noted: E. coli DRC41 growth, higher = more signal, called active from +8 up or from −8 down.
The nature of assay [17]: probe aLefty2 binding to arrayed compounds – biochemical, biotinylated probe, 635/667 nm fluorescence, primary screen (AID 1094).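 Note: score merges spot fluorescence near 667 nm with spot signal-to-noise ratio.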 The following applies: small-molecule microarray, higher = more signal.
The subject of assay [18] is Noggin (protein binding on small-molecule microarray). Briefly: small molecules binding Noggin protein – biochemical, 635/667 nm fluorescence, primary screen (AID 1095).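 Note: score merges 667 nm feature fluorescence with signal to noise over triplicate slides.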 The following applies: 635 nm fluorescence, higher = more signal.
The target in assay [19] is Neurogenic locus notch homolog protein 3 (Homo sapiens) (UniProt Q9UM47). Briefly: small molecules binding NOTCH3 protein – biochemical, 635/667 nm fluorescence, primary screen (AID 1096). The following applies: small-molecule microarray, 635 nm fluorescence, higher = more signal.
The nature of assay [20]: probe aEGFR binding to arrayed compounds – biochemical, biotinylated probe, 635/667 nm fluorescence, primary screen (AID 1097).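 Note: probe is a biotinylated anti-EGFR antibody binding compounds printed on slides; score combines fluorescence near 667 nm and signal to noise of each spot.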 The following applies: small-molecule microarray, higher = more signal.

The source made the active and inactive calls.

Sequence of Neurogenic locus notch homolog protein 2 (Homo sapiens) (Q04721 whole entry, looked up, canonical isoform): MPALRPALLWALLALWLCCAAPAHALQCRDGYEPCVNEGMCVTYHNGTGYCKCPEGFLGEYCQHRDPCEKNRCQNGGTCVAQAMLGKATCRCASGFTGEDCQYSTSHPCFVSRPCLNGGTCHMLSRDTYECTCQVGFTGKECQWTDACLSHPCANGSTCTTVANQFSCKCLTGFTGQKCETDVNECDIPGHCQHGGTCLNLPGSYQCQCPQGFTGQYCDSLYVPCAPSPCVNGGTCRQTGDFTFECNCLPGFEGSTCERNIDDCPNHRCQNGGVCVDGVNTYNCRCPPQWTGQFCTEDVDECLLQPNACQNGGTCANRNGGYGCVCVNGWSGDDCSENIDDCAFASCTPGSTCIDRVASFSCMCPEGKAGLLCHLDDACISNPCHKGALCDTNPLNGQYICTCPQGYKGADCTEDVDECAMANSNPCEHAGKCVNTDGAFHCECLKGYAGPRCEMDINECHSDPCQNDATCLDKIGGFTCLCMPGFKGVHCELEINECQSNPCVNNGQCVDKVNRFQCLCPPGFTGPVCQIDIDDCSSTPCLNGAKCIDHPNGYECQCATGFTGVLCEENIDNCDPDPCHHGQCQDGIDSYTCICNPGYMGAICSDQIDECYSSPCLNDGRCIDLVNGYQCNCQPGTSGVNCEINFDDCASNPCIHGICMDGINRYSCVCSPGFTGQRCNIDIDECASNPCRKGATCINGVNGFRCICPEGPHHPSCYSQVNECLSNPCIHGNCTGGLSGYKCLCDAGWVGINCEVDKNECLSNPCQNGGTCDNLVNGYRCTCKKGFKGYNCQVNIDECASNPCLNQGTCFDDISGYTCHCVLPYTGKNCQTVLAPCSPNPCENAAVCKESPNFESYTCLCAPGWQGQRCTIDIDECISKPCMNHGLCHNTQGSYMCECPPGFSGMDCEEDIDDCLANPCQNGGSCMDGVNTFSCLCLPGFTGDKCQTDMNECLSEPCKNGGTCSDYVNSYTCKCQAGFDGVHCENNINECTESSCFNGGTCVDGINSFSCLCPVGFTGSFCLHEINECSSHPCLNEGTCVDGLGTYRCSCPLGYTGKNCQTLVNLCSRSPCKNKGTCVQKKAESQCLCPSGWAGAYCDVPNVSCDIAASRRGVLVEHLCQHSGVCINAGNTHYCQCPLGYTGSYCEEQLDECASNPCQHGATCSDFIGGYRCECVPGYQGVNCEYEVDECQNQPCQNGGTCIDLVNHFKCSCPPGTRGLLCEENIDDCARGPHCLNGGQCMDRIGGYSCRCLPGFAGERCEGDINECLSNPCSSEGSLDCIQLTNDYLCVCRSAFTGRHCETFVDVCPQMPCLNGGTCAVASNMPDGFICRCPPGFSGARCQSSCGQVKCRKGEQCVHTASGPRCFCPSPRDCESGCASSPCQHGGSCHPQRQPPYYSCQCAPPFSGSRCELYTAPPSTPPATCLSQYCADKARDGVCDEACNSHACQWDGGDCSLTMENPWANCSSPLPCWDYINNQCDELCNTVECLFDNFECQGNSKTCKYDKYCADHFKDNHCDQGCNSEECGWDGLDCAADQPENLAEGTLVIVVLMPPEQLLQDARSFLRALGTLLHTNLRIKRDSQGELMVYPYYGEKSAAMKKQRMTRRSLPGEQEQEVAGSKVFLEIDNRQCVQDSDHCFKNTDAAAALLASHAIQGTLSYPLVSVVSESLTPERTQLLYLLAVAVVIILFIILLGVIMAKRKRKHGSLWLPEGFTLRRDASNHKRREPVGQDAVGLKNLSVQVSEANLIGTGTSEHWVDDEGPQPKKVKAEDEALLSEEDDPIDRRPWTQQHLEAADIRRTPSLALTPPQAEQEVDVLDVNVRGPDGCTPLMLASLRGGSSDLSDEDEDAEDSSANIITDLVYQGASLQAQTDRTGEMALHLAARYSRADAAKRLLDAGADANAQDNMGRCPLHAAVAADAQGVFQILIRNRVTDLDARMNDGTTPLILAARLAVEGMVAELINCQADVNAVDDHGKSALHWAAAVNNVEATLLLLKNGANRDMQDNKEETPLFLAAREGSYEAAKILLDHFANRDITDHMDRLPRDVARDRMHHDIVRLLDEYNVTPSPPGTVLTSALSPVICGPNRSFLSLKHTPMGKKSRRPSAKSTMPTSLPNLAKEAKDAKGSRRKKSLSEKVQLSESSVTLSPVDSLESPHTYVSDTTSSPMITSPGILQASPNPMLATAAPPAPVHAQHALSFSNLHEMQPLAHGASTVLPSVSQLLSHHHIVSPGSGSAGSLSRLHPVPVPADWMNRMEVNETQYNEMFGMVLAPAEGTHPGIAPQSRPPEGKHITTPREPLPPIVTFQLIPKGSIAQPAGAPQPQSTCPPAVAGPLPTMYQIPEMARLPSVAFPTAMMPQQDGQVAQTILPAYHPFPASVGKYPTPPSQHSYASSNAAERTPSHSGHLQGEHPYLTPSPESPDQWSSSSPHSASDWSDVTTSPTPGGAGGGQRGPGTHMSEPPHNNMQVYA
Sequence of Torsin-1A-interacting protein 2 (Homo sapiens) (Q8NFQ8 whole entry, looked up): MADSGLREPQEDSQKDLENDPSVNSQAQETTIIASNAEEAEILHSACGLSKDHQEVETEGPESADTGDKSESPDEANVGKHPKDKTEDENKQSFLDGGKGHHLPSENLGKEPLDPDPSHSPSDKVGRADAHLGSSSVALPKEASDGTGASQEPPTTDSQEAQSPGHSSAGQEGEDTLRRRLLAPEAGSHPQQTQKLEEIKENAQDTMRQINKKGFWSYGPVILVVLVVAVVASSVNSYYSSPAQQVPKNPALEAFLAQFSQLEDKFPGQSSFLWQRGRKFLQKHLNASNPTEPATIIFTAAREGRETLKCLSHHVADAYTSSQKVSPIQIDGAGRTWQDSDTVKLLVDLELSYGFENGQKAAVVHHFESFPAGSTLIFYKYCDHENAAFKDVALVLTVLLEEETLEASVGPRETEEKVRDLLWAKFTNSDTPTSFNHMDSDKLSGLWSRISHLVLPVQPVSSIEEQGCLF
Sequence of Pro-neuregulin-1, membrane-bound isoform (Homo sapiens) (Q02297 whole entry, looked up, the tested form may be a part, canonical isoform): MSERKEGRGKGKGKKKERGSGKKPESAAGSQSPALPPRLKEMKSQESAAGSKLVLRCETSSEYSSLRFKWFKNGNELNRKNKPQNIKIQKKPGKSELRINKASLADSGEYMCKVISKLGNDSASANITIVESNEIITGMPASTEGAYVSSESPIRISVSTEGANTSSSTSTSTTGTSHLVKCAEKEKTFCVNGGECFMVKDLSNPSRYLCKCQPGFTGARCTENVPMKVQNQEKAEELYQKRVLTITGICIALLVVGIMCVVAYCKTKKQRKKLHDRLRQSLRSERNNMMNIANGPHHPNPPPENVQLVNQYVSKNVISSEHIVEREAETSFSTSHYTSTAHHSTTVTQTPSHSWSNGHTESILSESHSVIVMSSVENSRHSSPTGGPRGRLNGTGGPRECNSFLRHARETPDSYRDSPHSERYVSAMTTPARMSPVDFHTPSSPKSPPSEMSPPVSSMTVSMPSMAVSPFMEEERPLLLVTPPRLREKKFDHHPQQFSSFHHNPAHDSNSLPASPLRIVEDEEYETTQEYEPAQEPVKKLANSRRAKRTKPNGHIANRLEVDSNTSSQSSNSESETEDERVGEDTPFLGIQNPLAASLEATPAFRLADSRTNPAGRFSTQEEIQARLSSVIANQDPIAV

Take `C[C@]1(C(=O)NCc2ccccc2)c2ccccc2C(=O)N(Cc2cc(F)cc(C(F)(F)F)c2)[C@H]1c1ccc(CO)cc1`: the composite z-score in assay [1] was 0.46; in assay [2], -0.512; in [3], -0.0894; in assay [4], -0.0459; in [5], -0.706; in [6] it was -0.353. In addition, the composite z-score in [7] is 1.26; in assay [9], -0.344; in assay [10] it was -0.0994; in [11] it was 0.113; in assay [15], 2.68; in [17], -0.0508. Moreover, the composite z-score in assay [18] was -1.67; in [19], -1.37; in assay [20], -0.253. Also, the z-score in assay [8] was -3.12 (inactive); in assay [12], 0.328 (inactive); in assay [13] it was -0.325 (inactive); in assay [14] it was -0.0212 (inactive); in assay [16] it was 0.808 (inactive).
Take `C=C(COC)C(=O)CC[C@H](OC(C)=O)c1cccc(OCCO)c1`: the composite z-score in assay [1] is -0.0206; in assay [2] it was 1.66; in assay [3], -0.0767; in assay [4] it was 0.553; in assay [5], -0.844; in assay [6], -0.13. Also, the composite z-score in assay [7] is -0.208; in assay [9], -0.392; in assay [10] it was -0.291; in assay [11] it was 0.591; in assay [15] it was 0.118; in assay [17] it was -0.158. For the same compound, the results for the composite z-score in assay [18], in assay [19] and in [20] were 1.03, -0.902 and -0.263, respectively. Moreover, the z-score is 0.39 (inactive) in assay [8]; 0.513 (inactive) in [12]; -1.34 (inactive) in assay [13]; -0.0523 (inactive) in [14]; 0.896 (inactive) in assay [16].
Regarding `Cc1ccc([C@H]2C(C(=O)O)=C[C@@H](C)N2S(=O)(=O)c2ccc(C)cc2)cc1`, the composite z-score in [1] is 0.247; in [2] it was -0.36; in assay [3], -0.0867; in assay [4] it was -0.337; in assay [5], -0.0054; in [6] it was 1.52. Besides, the composite z-score in assay [7] was 0.962; in assay [9], -0.882; in assay [10], -0.201; in assay [11], 0.896; in assay [15], 3.71; in [17], 0.0754. Further, the composite z-score in [18] was -0.24; in [19], -0.546; in [20], -0.165. Moreover, the z-score was -0.282 (inactive) in assay [8]; -0.495 (inactive) in [12]; -0.812 (inactive) in assay [13]; -0.422 (inactive) in assay [14]; -0.291 (inactive) in assay [16].
Take `CCCCC(CC)C(O)C1C=CC2C(=O)N(c3ccccc3)C(=O)C2N1Nc1ccccc1` (stereo not given): the composite z-score worked out at 0.0807 in assay [1]; 0.34 in assay [2]; 0.0472 in assay [3]; 0.698 in assay [4]; 1.46 in assay [5]; 0.796 in assay [6]. In addition, the composite z-score in assay [7] is 1.06; in [9], 1.1; in [10], -0.0618; in [11] it was 0.527; in assay [15], 2.94; in assay [17] it was 0.0319. The composite z-score is -0.0087 in assay [18], 1.11 in [19] and 0.0276 in assay [20]. Also, the z-score in assay [8] was -0.274 (inactive); in [12] it was 0.549 (inactive); in [13] it was 0.645 (inactive); in assay [14] it was 0.804 (inactive); in assay [16] it was -1.54 (inactive).
In the case of `CCN(CC)c1ccc(N2CC=CC34O[C@@H]5/C=C\CCCOC(=O)C5[C@H]3C(=O)N(C(CO)C(C)C)[C@@H]4C2=O)cc1` (stereo not given in full), the composite z-score in assay [1] is 0.0964; in assay [2] it was -1.2; in [3], -0.159; in assay [4], -0.381; in [5] it was -0.686; in [6] it was 1.78. Moreover, the composite z-score in [7] was 0.897; in assay [9] it was -0.406; in assay [10], 0.0142; in assay [11], 0.0395; in [15] it was 2.03; in assay [17] it was -0.168. Besides, the composite z-score is -0.708 in assay [18], -0.0981 in assay [19] and -0.198 in [20]. Further, the z-score in assay [8] is 0.455 (inactive); in assay [12], 0.803 (inactive); in assay [13], -0.193 (inactive); in [14], -0.0204 (inactive); in assay [16], -0.309 (inactive).
For `O=C(NCc1ccccc1)[C@]1(CCS(=O)(=O)c2ccccc2)N=C(c2ccc(OCCCO)cc2)O[C@@H]1c1ccccc1`, the composite z-score in assay [1] stood at 0.0169; in assay [2], 0.938; in assay [3], 0.0485; in [4] it was 1.05; in assay [5], 1.68; in [6] it was 1.48. In addition, the composite z-score in assay [7] was 1.18; in assay [9] it was 1.31; in assay [10], -0.378; in assay [11] it was 1.57; in assay [15] it was 1.78; in assay [17] it was -0.0552. The composite z-score in assay [18] was determined as 0.204; in [19] it was 1.07; in [20] it was 0.219. The z-score is -2.35 (inactive) in assay [8]; 0.63 (inactive) in assay [12]; 0.194 (inactive) in [13]; 36.9 (active) in assay [14]; 0.887 (inactive) in assay [16].
